The record followed here is PubChem BioAssay (EPA / NIEHS).

Assay [1] deals with Oxysterols receptor LXR-alpha (Homo sapiens) (UniProt Q13133). In words: ATG_LXRa_TRANS: Attagene TRANS-FACTORIAL HepG2 Assay for human Liver X Receptor alpha (LXRa) (AID 2282980). To be noted: HepG2 Attagene TRANS reporter, LXRa transactivation. The gist of the method: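 Chemical-induced reporter mRNA measured by RT-PCR with fluorescent labelling and capillary electrophoresis after 24 h dosing of transiently transfected HepG2 cells expressing exogenous NR-Gal4 chimeras; increases scored against DMSO baseline.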

Assay [2] deals with Hepatocyte nuclear factor 4-alpha (Homo sapiens) (UniProt P41235). Description: ATG_HNF4a_TRANS: Attagene TRANS-FACTORIAL HepG2 Assay for human Hepatocyte Nuclear Factor 4 alpha (HNF4a) (AID 2282982). Conditions: HepG2 HNF4a transactivation reporter, mRNA readout. The essentials: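 Readout is fluorescent reporter-transcript fragments resolved by capillary electrophoresis after RT-PCR from HepG2 cells dosed for 24 h. Cells carried transfected GAL4-UAS reporter constructs measuring exogenous NR-GAL4 chimera activity; DMSO served as baseline.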

A short description of assay [3]: ATG_M_32_TRANS: Attagene TRANS-FACTORIAL HepG2 Assay for M32 Transcription Factor (Internal Marker) (AID 2282984).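 Also: transcript level of a background control reporter unit measured by RT-PCR and capillary electrophoresis.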 Conditions: HepG2 Attagene TRANS M32 internal marker reporter. The gist of the method:
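Measures reporter mRNA induction in human HepG2 liver cells after 24 h chemical treatment. Transcripts from transiently transfected GAL4-UAS reporter units are amplified, fluorescently labelled and sized by capillary electrophoresis; gain of signal relative to DMSO.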

The target of assay [4] is Nuclear receptor subfamily 4 group A member 2 (Homo sapiens) (UniProt P43354). In words: ATG_NURR1_TRANS: Attagene TRANS-FACTORIAL HepG2 Assay for human Nuclear Receptor Related Protein 1 (NURR1) (AID 2282985). Conditions: HepG2 Attagene TRANS reporter, mRNA readout. The essentials:
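Transient transfection of HepG2, human liver cells, with multiple GAL4-UAS reporter transcription units. Cells dosed 24 h, RNA isolated, reverse-transcribed, PCR-amplified, FAM-labelled, HpaI-digested, sized by capillary electrophoresis. DMSO served as negative control.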

Assay [5] has as its target Transcriptional activator Myb (Homo sapiens) (UniProt P10242). Description: ATG_Myb_CIS: Attagene CIS-FACTORIAL HepG2 Assay for human Myeloblastosis (Myb) Proto-Oncogene Transcription Factor (AID 2282986; active = hit-call score of the fitted dose curve at least 0.9, where 1 is the maximum; inactive = score below 0.9). To be noted: HepG2 Attagene CIS-FACTORIAL Myb reporter transcription; actives raise or lower the signal. The gist of the method: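 Transiently transfected HepG2 cells, treated 24 h. Reporter mRNA quantified by RT-PCR/capillary electrophoresis; bidirectional fit relative to DMSO.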

The nature of assay [6]: ATG_M_06_TRANS: Attagene TRANS-FACTORIAL HepG2 Assay for M06 Transcription Factor (Internal Marker) (AID 2282983).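 Also: reporter transcript level by RT-PCR then capillary electrophoresis fluorescence.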 Conditions: HepG2 Attagene TRANS M06 internal marker reporter. The gist of the method: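 Cells: HepG2, transient multi-reporter transfection. Exposure: 24 h. Detection: RT-PCR, 6-FAM labelling, HpaI digestion (2 h, 37 °C), capillary electrophoresis. Baseline: DMSO.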

Assay [7] deals with Oxysterols receptor LXR-beta (Homo sapiens) (UniProt P55055). Description: ATG_LXRb_TRANS: Attagene TRANS-FACTORIAL HepG2 Assay for human Liver X Receptor beta (LXRb) (AID 2282981). Conditions: HepG2 Attagene TRANS GAL4-LXRb reporter, mRNA. The essentials: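 Transient transfection HepG2 (multiplexed RTUs, GAL4-UAS); NR-Gal4 chimera; 24 h exposure; RNA → RT-PCR → 6-FAM primer extension → HpaI → CE; increase vs DMSO.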

Results filed as inconclusive are left out. Active and inactive are the calls of the source. The calls were made as follows, unless noted: active = hit-call score of the fitted dose curve at least 0.9, where 1 is the maximum; inconclusive = response in the unintended direction; inactive = score below 0.9. Peptide text beside a SMILES is read from it.

The term AC50 denotes the concentration at which the activity in the assay is half-maximal.

Chain of Hepatocyte nuclear factor 4-alpha (Homo sapiens) (P41235 whole entry, looked up, the tested form may be a part): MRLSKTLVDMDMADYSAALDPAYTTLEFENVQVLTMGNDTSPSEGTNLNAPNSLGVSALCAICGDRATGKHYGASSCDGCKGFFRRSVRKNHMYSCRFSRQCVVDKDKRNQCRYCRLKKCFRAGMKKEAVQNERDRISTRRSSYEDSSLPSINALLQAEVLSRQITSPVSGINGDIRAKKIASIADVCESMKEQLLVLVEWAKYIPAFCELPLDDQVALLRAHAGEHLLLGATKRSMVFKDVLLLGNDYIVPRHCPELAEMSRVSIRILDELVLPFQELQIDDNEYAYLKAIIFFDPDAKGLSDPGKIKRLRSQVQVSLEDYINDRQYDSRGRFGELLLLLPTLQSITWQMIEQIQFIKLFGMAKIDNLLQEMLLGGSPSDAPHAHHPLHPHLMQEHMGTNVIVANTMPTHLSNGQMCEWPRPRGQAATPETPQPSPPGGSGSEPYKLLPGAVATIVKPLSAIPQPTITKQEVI
Chain of Oxysterols receptor LXR-alpha (Homo sapiens) (Q13133 whole entry, looked up, the tested form may be a part): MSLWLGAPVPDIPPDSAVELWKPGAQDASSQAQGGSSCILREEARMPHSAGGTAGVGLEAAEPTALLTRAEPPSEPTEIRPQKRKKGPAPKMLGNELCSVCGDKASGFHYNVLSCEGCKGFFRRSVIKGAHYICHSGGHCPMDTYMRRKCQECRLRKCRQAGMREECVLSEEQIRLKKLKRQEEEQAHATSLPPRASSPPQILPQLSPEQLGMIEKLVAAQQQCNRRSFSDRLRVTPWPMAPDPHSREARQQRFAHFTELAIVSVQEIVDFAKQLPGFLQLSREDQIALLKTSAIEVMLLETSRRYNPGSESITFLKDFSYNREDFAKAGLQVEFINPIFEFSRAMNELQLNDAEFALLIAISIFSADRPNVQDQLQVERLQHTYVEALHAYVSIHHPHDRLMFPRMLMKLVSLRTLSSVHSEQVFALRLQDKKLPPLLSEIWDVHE
Chain of Transcriptional activator Myb (Homo sapiens) (P10242 whole entry, looked up): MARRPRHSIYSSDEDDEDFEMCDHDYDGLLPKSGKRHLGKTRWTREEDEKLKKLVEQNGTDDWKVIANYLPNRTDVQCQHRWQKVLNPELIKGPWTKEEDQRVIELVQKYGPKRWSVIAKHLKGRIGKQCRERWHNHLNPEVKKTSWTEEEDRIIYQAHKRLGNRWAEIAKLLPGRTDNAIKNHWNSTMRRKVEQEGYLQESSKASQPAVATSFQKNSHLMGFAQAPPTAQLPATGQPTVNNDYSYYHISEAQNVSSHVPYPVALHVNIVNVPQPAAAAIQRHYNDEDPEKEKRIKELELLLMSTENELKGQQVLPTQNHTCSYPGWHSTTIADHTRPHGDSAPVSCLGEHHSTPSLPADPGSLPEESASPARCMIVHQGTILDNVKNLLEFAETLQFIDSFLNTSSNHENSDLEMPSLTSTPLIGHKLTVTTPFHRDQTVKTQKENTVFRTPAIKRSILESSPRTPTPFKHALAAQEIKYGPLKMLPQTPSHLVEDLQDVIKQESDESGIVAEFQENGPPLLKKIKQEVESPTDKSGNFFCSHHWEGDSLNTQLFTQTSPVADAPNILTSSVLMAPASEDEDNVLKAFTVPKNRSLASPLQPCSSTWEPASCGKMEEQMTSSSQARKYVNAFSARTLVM
Chain of Nuclear receptor subfamily 4 group A member 2 (Homo sapiens) (P43354 whole entry, looked up, the tested form may be a part): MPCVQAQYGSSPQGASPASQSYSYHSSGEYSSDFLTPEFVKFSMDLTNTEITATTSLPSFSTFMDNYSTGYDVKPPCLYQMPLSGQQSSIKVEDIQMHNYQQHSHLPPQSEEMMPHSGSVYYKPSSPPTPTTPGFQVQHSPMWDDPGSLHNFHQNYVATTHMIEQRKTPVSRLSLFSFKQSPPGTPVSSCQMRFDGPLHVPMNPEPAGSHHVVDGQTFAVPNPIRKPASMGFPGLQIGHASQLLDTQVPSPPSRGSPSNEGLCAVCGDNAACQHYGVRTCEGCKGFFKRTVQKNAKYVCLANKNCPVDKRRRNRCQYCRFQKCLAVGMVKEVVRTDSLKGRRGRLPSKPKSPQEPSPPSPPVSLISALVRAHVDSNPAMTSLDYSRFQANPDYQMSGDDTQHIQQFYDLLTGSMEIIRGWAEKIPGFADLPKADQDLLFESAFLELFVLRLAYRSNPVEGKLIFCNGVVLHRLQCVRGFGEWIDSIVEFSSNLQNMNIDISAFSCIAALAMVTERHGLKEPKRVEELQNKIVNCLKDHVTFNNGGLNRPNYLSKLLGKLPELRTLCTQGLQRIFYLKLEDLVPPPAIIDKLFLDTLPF
Chain of Oxysterols receptor LXR-beta (Homo sapiens) (P55055 whole entry, looked up, the tested form may be a part): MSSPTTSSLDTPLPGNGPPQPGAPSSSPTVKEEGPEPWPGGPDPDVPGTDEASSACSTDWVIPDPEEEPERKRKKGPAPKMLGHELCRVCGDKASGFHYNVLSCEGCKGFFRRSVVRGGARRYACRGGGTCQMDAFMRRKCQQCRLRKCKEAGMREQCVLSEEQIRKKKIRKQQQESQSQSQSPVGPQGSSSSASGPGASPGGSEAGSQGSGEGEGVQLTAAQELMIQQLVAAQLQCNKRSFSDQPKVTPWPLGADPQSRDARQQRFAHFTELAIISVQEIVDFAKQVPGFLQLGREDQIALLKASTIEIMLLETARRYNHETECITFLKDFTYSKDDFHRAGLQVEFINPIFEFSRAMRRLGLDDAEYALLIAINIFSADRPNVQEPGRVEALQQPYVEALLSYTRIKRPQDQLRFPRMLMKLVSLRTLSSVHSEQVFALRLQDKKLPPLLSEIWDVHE

As to `CCC[Si](OC)(OC)OC`, the outcome in assay [1], in assay [2], in assay [3], in assay [4] and in assay [5] was inactive.
For `CC1=CCC(C(C)C)C=C1` (stereo not given), the result in assay [1], in assay [2], in assay [6], in assay [3], in assay [4] and in assay [5] was inactive.
As to `COC(=O)[C@H](Cc1ccccc1)NC(=O)[C@@H](N)CC(=O)O` (H-Asp-Phe-OMe), the compound was classed as inactive in assay [1], in assay [3] and in assay [5].
In the case of `CCCCOCC(C)O` (stereo not given), the result in assay [1], in assay [6] and in assay [4] was inactive.
Turning to `CC(C)COC(=O)CC(C(=O)OCC(C)C)S(=O)(=O)O` (stereo not given), the compound was called inactive in assay [1], in assay [4] and in assay [5].
In the case of `N#CC1(N)CCCCC1`, the compound was classed as inactive in assay [1], in assay [3], in assay [4] and in assay [5].
With `O=c1c(O)c(-c2ccc(O)cc2O)oc2cc(O)cc(O)c12`, the call in assay [1] and in assay [4] was inactive.
As to `Nc1ccc(Cl)c(N)c1`, the result in assay [1], in assay [6] and in assay [3] was inactive.
With `C=CC(=O)OCC(C)OCC(C)OCC(C)OC(=O)C=C` (stereo not given), the compound was called inactive in assay [7], in assay [2] and in assay [6]. The AC50 in assay [5] was 65.2 µM (active).
With `c1ccc2c(c1)[nH]c1ccccc12`, the compound was classed as inactive in assay [7], in assay [2], in assay [3], in assay [4] and in assay [5].
`O=C(O[C@@H]1Cc2c(O)cc(O)cc2O[C@@H]1c1cc(O)c(O)c(O)c1)c1cc(O)c(O)c(O)c1`: the outcome in assay [1], in assay [7], in assay [6], in assay [3], in assay [4] and in assay [5] was inactive.
Take `C=C(C)C1CC=C(C)CC1` (stereo not given): the outcome in assay [1], in assay [7], in assay [3], in assay [4] and in assay [5] was inactive.
`O=C1CCCCC1C1CCCCC1` (stereo not given): the result in assay [1] and in assay [5] was inactive.
As for `CC(C)CCOCc1ccccc1`, the outcome in assay [1], in assay [7], in assay [6], in assay [3], in assay [4] and in assay [5] was inactive.
Turning to `CC(CC=O)CC(C)(C)C` (stereo not given), the outcome in assay [1], in assay [7], in assay [4] and in assay [5] was inactive.
Consider `CCCCCCCO`, for which the compound was called inactive in assay [1], in assay [6], in assay [3] and in assay [5].
`C=C[C@@]1(C)CC(=O)[C@]2(O)[C@@]3(C)[C@@H](O)CCC(C)(C)[C@@H]3[C@H](O)[C@H](OC(C)=O)[C@@]2(C)O1`: the compound was classed as inactive in assay [1], in assay [3], in assay [4] and in assay [5]. For the same compound, the AC50 in assay [7] is 0.973 µM (active).
As to `CC=C(C)C=CC=C(C)C`, the compound was classed as inactive in assay [1], in assay [6] and in assay [5].
In the case of `COC(=O)C=Cc1ccccc1`, the compound was called inactive in assay [1], in assay [7], in assay [6] and in assay [5].
Take `N#Cc1ccc(C2CCCc3cncn32)cc1` (stereo not given): the compound was classed as inactive in assay [1], in assay [2], in assay [6], in assay [3], in assay [4] and in assay [5].
Take `Cc1ccc2c(c1)CCCN2`: the result in assay [1], in assay [2], in assay [3], in assay [4] and in assay [5] was inactive.
With `C=CC(=O)NC(C)(C)C`, the compound was classed as inactive in assay [7], in assay [2], in assay [4] and in assay [5].
As for `O=C(Oc1ccccc1)c1ccccc1O`, the call in assay [7], in assay [6], in assay [4] and in assay [5] was inactive.
For `COCC(=O)O`, the call in assay [2], in assay [3] and in assay [5] was inactive.
As for `Nc1ccc(C(=O)O)cc1`, the compound was called inactive in assay [2], in assay [4] and in assay [5].
As for `CCCCCCCCCC[N+](C)(CCCCCCCCCC)CCC[Si](OC)(OC)OC`, the compound was classed as inactive in assay [7] and in assay [2]. The AC50 in assay [5] is 15.9 µM (active).
Turning to `C[Si](C)(C)N[Si](C)(C)C`, the call in assay [2] and in assay [6] was inactive.
For `CCCCOCCOC(=O)COc1ccc(Cl)cc1Cl`, the compound was called inactive in assay [2], in assay [6], in assay [4] and in assay [5].
As for `CCCCOC(=O)C(C)CC` (stereo not given), the result in assay [6] and in assay [5] was inactive.
Regarding `CC(C)(O)Cc1ccccc1`, the call in assay [3], in assay [4] and in assay [5] was inactive.
For the compound `C=Cc1cccc(C)c1`, the compound was classed as inactive in assay [6], in assay [3] and in assay [5].
Turning to `CC(C)CC(=O)OCc1ccccc1`, the compound was called inactive in assay [2], in assay [6], in assay [4] and in assay [5].
As for `COc1nccnc1CC(C)C`, the call in assay [7], in assay [6] and in assay [5] was inactive.
In the case of `O=C(O)C1CCC(C(=O)O)CC1` (stereo not given), the result in assay [6] and in assay [5] was inactive.
For `CC/C=C\CCOC(=O)c1ccccc1O`, the call in assay [2], in assay [4] and in assay [5] was inactive.
On to `CCOC(=O)c1ccccc1C`, for which the compound was called inactive in assay [7], in assay [6], in assay [4] and in assay [5].
As for `C=C(C)C(=O)OCCOC(=O)C(=C)C`, the compound was classed as inactive in assay [2], in assay [6], in assay [3] and in assay [5].
On to `CCCC=C(C=O)CC`, for which the outcome in assay [2], in assay [6], in assay [4] and in assay [5] was inactive.
Regarding `NC(=O)Nc1ccccc1`, the compound was called inactive in assay [2] and in assay [5].
As to `CC=C(C)C(C)=O`, the outcome in assay [7] and in assay [5] was inactive. Also, the AC50 in assay [4] was 44.7 µM (active).
For `C=CC(=O)NCOCCCC`, the outcome in assay [6], in assay [3] and in assay [5] was inactive.
On to `Cc1cc(C)c(C=O)c(C)c1`, for which the compound was called inactive in assay [5].
`CC(CC(C)C)=NO`: the compound was called inactive in assay [6] and in assay [5].
For the compound `Nc1ccnc(=O)[nH]1`, the outcome in assay [7], in assay [6] and in assay [5] was inactive.
With `CC1OC(=O)C(C)OC1=O` (stereo not given), the compound was classed as inactive in assay [2], in assay [6], in assay [3], in assay [4] and in assay [5].
Regarding `CCCc1ccc(O)c(OC)c1`, in assay [5], the compound was classed as inactive.
On to `CC(=O)CC(=O)Nc1ccccc1C`, for which the compound was classed as inactive in assay [2], in assay [6] and in assay [5].
As to `c1ccc(Nc2cccc3ccccc23)cc1`, the call in assay [6], in assay [3] and in assay [4] was inactive. The AC50 in assay [5] is 33.4 µM (active).
As to `C1CNCCN1`, the compound was classed as inactive in assay [6] and in assay [3].
Take `CCCCCCC=O`: the outcome in assay [7], in assay [3], in assay [4] and in assay [5] was inactive.
With `C=C(C)[C@@H]1CC=C(C)CC1`, the compound was called inactive in assay [6] and in assay [5].
For the compound `CC(=O)OC1CCCCC1C(C)(C)C` (stereo not given), the compound was called inactive in assay [4] and in assay [5].
With `CN(C)Cc1cc(CN(C)C)c(O)c(CN(C)C)c1`, the call in assay [2], in assay [6], in assay [4] and in assay [5] was inactive.
As for `CC(=O)OCCc1ccccc1`, the compound was classed as inactive in assay [2], in assay [6], in assay [3] and in assay [5].
As to `CC1=CCC2CC1C2(C)C` (stereo not given), the compound was classed as inactive in assay [2], in assay [6] and in assay [3].
For the compound `O=C(O)/C=C/c1ccccc1`, the outcome in assay [6], in assay [4] and in assay [5] was inactive.
`CC1=NN(c2ccc(S(=O)(=O)O)cc2)C(=O)C1N=Nc1ccccc1` (stereo not given): the compound was called inactive in assay [6], in assay [3], in assay [4] and in assay [5].
`COC(=O)c1ccccc1C`: the compound was classed as inactive in assay [4] and in assay [5].
Take `CC(=O)OC(C)c1ccccc1` (stereo not given): the call in assay [2], in assay [6], in assay [3], in assay [4] and in assay [5] was inactive.
Take `C=CCCCCCCCCO`: the call in assay [2], in assay [6], in assay [3], in assay [4] and in assay [5] was inactive.
